Read-out in experiment [1]: Phosphatase and tensin (PTEN), PTEN (gene 5728)
The experiment in a line: LTEA_HepaRG_PTEN: Life Technologies and Expression Analysis (LTEA) Assay for Phosphatase and tensin (PTEN) using HepaRG (AID 2283523). As to conditions: mRNA level, 48 h; actives raise or lower the signal. The essentials: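 HepaRG, 48 h exposure, 8-pt half-log series from 100 uM top, 0.5% DMSO vehicle, duplicates. Readout: Fluidigm qRT-PCR of PTEN transcript; housekeeping normalization (ACTB, GAPDH, POLR2A). Gain or loss fitted relative to DMSO baseline.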

Read-out in experiment [2]: solute carrier (SLC22A1), SLC22A1 (gene 6580)
The experiment in a line: LTEA_HepaRG_SLC22A1: Life Technologies and Expression Analysis (LTEA) Assay for solute carrier (SLC22A1) using HepaRG (AID 2283524). As to conditions: mRNA level, 48 h; actives raise or lower the signal. The essentials:
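qRT-PCR readout (TaqMan, Fluidigm arrays) of SLC22A1 transcript, normalized to three housekeeping genes; bidirectional curve fit relative to 0.5% DMSO vehicle. Differentiated human HepaRG cells, 48 h chemical exposure, top concentration 100 uM, half-log steps, eight points.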

Read-out in experiment [3]: NAD(P)H dehydrogenase [quinone] 1 (NQO1), NQO1 (gene 1728)
The experiment can be described thus: LTEA_HepaRG_NQO1: Life Technologies and Expression Analysis (LTEA) Assay for NAD(P)H dehydrogenase [quinone] 1 (NQO1) using HepaRG (AID 2283526). As to conditions: mRNA level, 48 h; actives raise or lower the signal. The essentials:
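Transcript induction or suppression is quantified by qRT-PCR in human HepaRG liver cells dosed for 48 hours. Eight half-log concentrations topping at 100 uM are used, with 0.5% DMSO as vehicle and baseline.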

Read-out in experiment [4]: Nuclear factor erythroid 2-related factor 2 (Homo sapiens) (UniProt Q16236)
The experiment in a line: LTEA_HepaRG_NFE2L2: Life Technologies and Expression Analysis (LTEA) Assay for Nuclear factor erythroid 2-related factor 2 (NFE2L2) Transcription Factor using HepaRG (AID 2283527).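 Also: TaqMan qRT-PCR transcript level normalised to ACTB GAPDH and POLR2A housekeeping genes.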 As to conditions: mRNA level, 48 h; actives raise or lower the signal. Put shortly: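 HepaRG, 48 h dosing, 8-pt half-log series from 100 uM in 0.5% DMSO, duplicates. Read-out: NFE2L2 mRNA by qRT-PCR (ACTB/GAPDH/POLR2A normalization). Bidirectional curve fit vs DMSO baseline.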

Read-out in experiment [5]: succinate dehydrogenase complex iron sulfur subunit B (SDHB), SDHB (gene 6390)
The experiment can be described thus: LTEA_HepaRG_SDHB: Life Technologies and Expression Analysis (LTEA) Assay for succinate dehydrogenase complex iron sulfur subunit B (SDHB) using HepaRG (AID 2283528). As to conditions: mRNA level, 48 h; actives raise or lower the signal. The essentials:
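Readout is SDHB transcript level by qRT-PCR, normalised to three housekeeping genes and fitted bidirectionally against 0.5% DMSO vehicle. Human HepaRG cells were treated for 48 h at up to 100 uM.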

Read-out in experiment [6]: Signal transducer and activator of transcription 3 (Homo sapiens) (UniProt P40763)
The experiment in a line: LTEA_HepaRG_STAT3: Life Technologies and Expression Analysis (LTEA) Assay for Signal transducer and activator of transcription (STAT3) using HepaRG (AID 2283529). As to conditions: mRNA level, 48 h; actives raise or lower the signal. Put shortly: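 HepaRG, 48 h exposure, 8-pt half-log series (top 100 uM), 0.5% DMSO vehicle, duplicates. Readout: STAT3 transcript by Fluidigm qRT-PCR, housekeeping-normalized; bidirectional fit vs DMSO baseline.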

Read-out in experiment [7]: solute carrier (SLCO1B1), SLCO1B1 (gene 10599)
The experiment in a line: LTEA_HepaRG_SLCO1B1: Life Technologies and Expression Analysis (LTEA) Assay for solute carrier (SLCO1B1) using HepaRG (AID 2283530). As to conditions: mRNA level, 48 h; actives raise or lower the signal. Put shortly: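 Differentiated human HepaRG cells, plated 48 h, switched to serum-free induction medium and exposed in duplicate for 48 h to 8 half-log concentrations (top 100 uM) in 0.5% DMSO. SLCO1B1 mRNA by TaqMan qRT-PCR, normalized to ACTB/GAPDH/POLR2A.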

Read-out in experiment [8]: sulfotransferase 2A1 (SULT2A1), SULT2A1 (gene 6822)
The experiment in a line: LTEA_HepaRG_SULT2A1: Life Technologies and Expression Analysis (LTEA) Assay for sulfotransferase 2A1 (SULT2A1) using HepaRG (AID 2283531). As to conditions: mRNA level, 48 h; actives raise or lower the signal. The essentials: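 Differentiated human HepaRG cells in serum-free induction medium were exposed for 48 h to eight half-log concentrations (top 100 uM, 0.5% DMSO). SULT2A1 mRNA was measured by qRT-PCR, normalized to ACTB, GAPDH and POLR2A, and fitted bidirectionally against DMSO.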

Read-out in experiment [9]: Transforming Growth Factor (TGFA), TGFA (gene 7039)
The experiment can be described thus: LTEA_HepaRG_TGFA: Life Technologies and Expression Analysis (LTEA) Assay for Transforming Growth Factor (TGFA) using HepaRG (AID 2283532). As to conditions: mRNA level, 48 h; actives raise or lower the signal. Put shortly:
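qRT-PCR read-out of TGFA transcript, normalized to three housekeeping genes, fitted bidirectionally against 0.5% DMSO baseline. Human HepaRG cultures received chemicals for 48 h at eight half-log concentrations, top 100 uM.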

Read-out in experiment [10]: Transforming Growth Factor (TGFB1), TGFB1 (gene 7040)
The experiment can be described thus: LTEA_HepaRG_TGFB1: Life Technologies and Expression Analysis (LTEA) Assay for Transforming Growth Factor (TGFB1) Transporter using HepaRG (AID 2283533). As to conditions: mRNA level, 48 h; actives raise or lower the signal. The essentials: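 Differentiated human HepaRG cells in serum-free induction medium were exposed in duplicate for 48 h to eight concentrations (top 100 uM, half-log steps, 0.5% DMSO). TGFB1 mRNA was quantified by qRT-PCR, normalized to ACTB, GAPDH, POLR2A, and fitted bidirectionally against DMSO.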

Read-out in a further experiment: TIMP1, TIMP1 (gene 7076)
The experiment can be described thus: LTEA_HepaRG_TIMP1: Life Technologies and Expression Analysis (LTEA) Assay for TIMP1 using HepaRG (AID 2283534). As to conditions: mRNA level, 48 h; actives raise or lower the signal. Put shortly: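 Differentiated human HepaRG cells in serum-free induction medium were exposed 48 h to chemicals (8 half-log concentrations, top 100 uM, 0.5% DMSO). TIMP1 mRNA was quantified by TaqMan qRT-PCR, normalized to ACTB/GAPDH/POLR2A; bidirectional fit versus DMSO.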

Read-out in experiment [11]: Tumor necrosis factor receptor 1 (TNFRSF1A), TNFRSF1A (gene 7132)
The experiment in a line: LTEA_HepaRG_TNFRSF1A: Life Technologies and Expression Analysis (LTEA) Assay for Tumor necrosis factor receptor 1 (TNFRSF1A) using HepaRG (AID 2283535). As to conditions: mRNA level, 48 h; actives raise or lower the signal. Put shortly: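 Differentiated human HepaRG cells were exposed in duplicate for 48 h in serum-free induction medium to eight concentrations (top 100 uM, half-log steps, 0.5% DMSO). TNFRSF1A mRNA was quantified by qRT-PCR, normalized to ACTB, GAPDH and POLR2A, then fitted bidirectionally against DMSO.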

Read-out in experiment [12]: Cellular tumor antigen p53 (Homo sapiens) (UniProt P04637)
The experiment can be described thus: LTEA_HepaRG_TP53: Life Technologies and Expression Analysis (LTEA) Assay for Tumor Protein P53 (TP53) using HepaRG (AID 2283537). As to conditions: mRNA level, 48 h; actives raise or lower the signal. Put shortly: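 Read-out is TP53 transcript level by microfluidic qRT-PCR, normalised to three housekeeping genes and fitted bidirectionally against DMSO. Human HepaRG cells received compounds for 48 h, highest concentration 100 uM.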

Read-out in experiment [13]: UDP glucuronosyltransferase (UGT1A1), UGT1A1 (gene 54658)
The experiment can be described thus: LTEA_HepaRG_UGT1A1: Life Technologies and Expression Analysis (LTEA) Assay for UDP glucuronosyltransferase (UGT1A1) using HepaRG (AID 2283538). As to conditions: mRNA level, 48 h; actives raise or lower the signal. The essentials: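 Cells are plated, cultured 48 h, switched to serum-free induction medium, then dosed 48 h at eight concentrations (max 100 uM, 0.5% DMSO). RNA is isolated and UGT1A1 expression measured by qRT-PCR; changes versus DMSO are fitted in both directions.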

Read-out in experiment [14]: UDP glucuronosyltransferase (UGT1A6), UGT1A6 (gene 54578)
The experiment can be described thus: LTEA_HepaRG_UGT1A6: Life Technologies and Expression Analysis (LTEA) Assay for UDP glucuronosyltransferase (UGT1A6) using HepaRG (AID 2283539). As to conditions: mRNA level, 48 h; actives raise or lower the signal. The essentials: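 Human HepaRG cells were dosed for 48 h in serum-free induction medium with 0.5% DMSO vehicle, eight-point half-log series from 100 uM, in duplicate. UGT1A6 mRNA was measured by qRT-PCR, normalized to ACTB, GAPDH, POLR2A, and fitted bidirectionally against DMSO.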

Read-out in experiment [15]: X-box binding protein 1 (XBP1), XBP1 (gene 7494)
The experiment in a line: LTEA_HepaRG_XBP1: Life Technologies and Expression Analysis (LTEA) Assay for X-box binding protein 1 (XBP1) using HepaRG (AID 2283540). As to conditions: mRNA level, 48 h; actives raise or lower the signal. The essentials:
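Differentiated human HepaRG cells in serum-free induction medium were exposed in duplicate for 48 h to eight half-log concentrations up to 100 uM in 0.5% DMSO. XBP1 mRNA was quantified by qRT-PCR, normalised to ACTB, GAPDH and POLR2A, with bidirectional fitting against DMSO.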

Experiment [16] is described as follows: LTEA_HepaRG_LDH_cytotoxicity: Cytotoxicity Assessment in the Life Technologies and Expression Analysis (LTEA) Assay (AID 2283563; active = hit-call score of the fitted dose curve at least 0.9, where 1 is the maximum;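 as to AC50: LDH activity released into spent culture medium as a marker of cell death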). Put shortly:
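Differentiated human HepaRG cells, plated 48 h beforehand, were switched to serum-free induction medium and exposed for 48 h to eight half-log concentrations (top 100 uM) in 0.5% DMSO. LDH was measured in spent medium; activity was fitted relative to DMSO vehicle.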

Experiment [17] in a line: ATG_XTT_Cytotoxicity: Cytotoxicity Assessment in the Attagene TRANS-FACTORIAL HepG2 Assay (AID 2283584; active = hit-call score of the fitted dose curve at least 0.9, where 1 is the maximum). The essentials:
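HepG2 human liver cells, transiently transfected with multiple GAL4-UAS reporter units, were dosed and read at 24 h by XTT as cell number. Loss of signal was fitted relative to DMSO negative control baseline.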

Read-out in experiment [18]: Thyroid Hormone Responsive (THRSP), THRSP (gene 7069)
The experiment in a line: LTEA_HepaRG_THRSP: Life Technologies and Expression Analysis (LTEA) Assay for Thyroid Hormone Responsive (THRSP) using HepaRG (AID 2283536). As to conditions: mRNA level, 48 h; actives raise or lower the signal. Put shortly:
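qRT-PCR read-out (Fluidigm TaqMan), housekeeping-normalized (ACTB/GAPDH/POLR2A). HepaRG, 48 h chemical exposure, 8-pt half-log series from 100 uM in 0.5% DMSO, duplicates. Bidirectional curve fit vs 0.5% DMSO baseline.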

The source of these data is PubChem BioAssay (EPA / NIEHS).

Results filed as inconclusive are left out. Calls of active or inactive are those of the source. The calls were made as follows, unless noted: active = hit-call score of the fitted dose curve at least 0.9, where 1 is the maximum; inactive = score below 0.9.

Sequence of Nuclear factor erythroid 2-related factor 2 (Homo sapiens) (Q16236 whole entry, looked up): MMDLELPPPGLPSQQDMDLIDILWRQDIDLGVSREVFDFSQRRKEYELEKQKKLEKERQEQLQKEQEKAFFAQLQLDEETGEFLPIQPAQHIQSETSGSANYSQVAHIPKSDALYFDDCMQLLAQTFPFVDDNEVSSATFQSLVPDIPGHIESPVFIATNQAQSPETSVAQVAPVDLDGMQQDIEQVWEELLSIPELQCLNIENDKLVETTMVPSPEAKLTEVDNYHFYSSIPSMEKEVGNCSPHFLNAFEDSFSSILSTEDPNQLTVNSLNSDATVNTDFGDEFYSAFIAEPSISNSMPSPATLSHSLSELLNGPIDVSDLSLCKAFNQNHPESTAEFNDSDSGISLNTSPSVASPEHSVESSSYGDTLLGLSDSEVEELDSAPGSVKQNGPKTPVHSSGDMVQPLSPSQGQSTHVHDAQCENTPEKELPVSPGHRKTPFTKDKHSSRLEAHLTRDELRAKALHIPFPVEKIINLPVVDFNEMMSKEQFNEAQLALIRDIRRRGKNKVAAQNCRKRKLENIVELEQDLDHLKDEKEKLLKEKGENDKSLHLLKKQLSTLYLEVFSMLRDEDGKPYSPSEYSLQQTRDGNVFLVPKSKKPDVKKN
Sequence of Cellular tumor antigen p53 (Homo sapiens) (P04637 whole entry, looked up): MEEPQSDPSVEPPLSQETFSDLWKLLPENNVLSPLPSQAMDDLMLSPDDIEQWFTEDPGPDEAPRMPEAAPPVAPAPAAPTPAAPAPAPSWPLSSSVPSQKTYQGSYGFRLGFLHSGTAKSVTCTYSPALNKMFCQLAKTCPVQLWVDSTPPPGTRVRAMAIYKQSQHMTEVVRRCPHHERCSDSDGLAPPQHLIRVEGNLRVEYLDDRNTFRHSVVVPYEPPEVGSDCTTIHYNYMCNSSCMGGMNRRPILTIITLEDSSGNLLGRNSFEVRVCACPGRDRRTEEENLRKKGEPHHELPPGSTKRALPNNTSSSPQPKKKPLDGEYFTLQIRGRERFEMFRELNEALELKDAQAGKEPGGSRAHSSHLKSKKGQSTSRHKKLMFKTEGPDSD
Sequence of Signal transducer and activator of transcription 3 (Homo sapiens) (P40763 whole entry, looked up): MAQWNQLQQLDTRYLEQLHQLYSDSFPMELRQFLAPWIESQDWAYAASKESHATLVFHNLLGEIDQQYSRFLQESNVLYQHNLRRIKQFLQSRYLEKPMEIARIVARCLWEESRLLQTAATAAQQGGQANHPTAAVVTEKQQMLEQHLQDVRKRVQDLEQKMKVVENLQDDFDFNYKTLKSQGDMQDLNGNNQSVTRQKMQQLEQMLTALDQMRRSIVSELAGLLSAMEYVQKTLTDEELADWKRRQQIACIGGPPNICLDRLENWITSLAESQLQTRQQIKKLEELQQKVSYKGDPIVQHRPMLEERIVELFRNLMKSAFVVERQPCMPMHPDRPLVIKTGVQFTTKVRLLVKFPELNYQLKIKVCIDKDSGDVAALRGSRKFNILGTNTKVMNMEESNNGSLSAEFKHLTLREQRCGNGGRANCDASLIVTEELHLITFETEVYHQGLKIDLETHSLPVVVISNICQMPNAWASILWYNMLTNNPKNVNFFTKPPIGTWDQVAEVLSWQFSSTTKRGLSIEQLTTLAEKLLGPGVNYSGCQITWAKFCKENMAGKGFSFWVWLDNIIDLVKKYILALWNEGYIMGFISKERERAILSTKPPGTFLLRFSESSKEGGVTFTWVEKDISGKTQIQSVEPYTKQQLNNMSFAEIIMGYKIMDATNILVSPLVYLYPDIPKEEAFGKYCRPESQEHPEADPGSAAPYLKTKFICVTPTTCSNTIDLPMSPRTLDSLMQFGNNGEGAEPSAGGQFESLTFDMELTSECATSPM

With `O=C1OC(=O)C2C3C=CC(C3)C12` (centres undefined), the call in experiment [1], in experiment [2], in experiment [3], in [4], in experiment [5] and in experiment [6] was inactive. Also, the outcome in experiment [7] is “inactive”; in experiment [8] it was “inactive”; in [9], “inactive”; in experiment [10], “inactive”; in the experiment with TIMP1, TIMP1 (gene 7076) it was “inactive”; in experiment [11], “inactive”. Moreover, the molecule was classed as inactive in experiment [12], in experiment [13], in [14], in [15], in experiment [16] and in [17].
Turning to `COCCOc1cc2cc(C(=O)NC3CCN(C(C)C)CC3)n(CC(=O)Nc3ccc(Cl)cn3)c2cn1`, the half-maximal activity concentration (AC50) was 45 µM (active) in experiment [1]; 62.1 µM (active) in experiment [2]; 56.5 µM (active) in [7]; 18.2 µM (active) in the experiment with TIMP1, TIMP1 (gene 7076); 51.5 µM (active) in [18]; 82.2 µM (active) in experiment [13]. In addition, the results for the AC50 in experiment [15] and in experiment [16] were 12.1 µM (active) and 59.3 µM (active), respectively. In addition, the result in [4], in experiment [5], in [6], in experiment [8], in experiment [9] and in experiment [10] was inactive. For the same molecule, the call in experiment [11], in experiment [12] and in experiment [14] was inactive.
For the molecule `O=C(O)c1cccc(N(Cc2cccnc2)c2ccc(OC(F)F)c(OC(F)F)c2)c1`, the molecule was called inactive in [1], in experiment [2], in [4], in experiment [5], in [7] and in experiment [8]. Moreover, the outcome in [9] was “inactive”; in [10] it was “inactive”; with TIMP1, TIMP1 (gene 7076), “inactive”; in experiment [18], “inactive”; in experiment [12], “inactive”; in experiment [14] it was “inactive”. The outcome in [15], in [16] and in [17] was inactive. Moreover, the AC50 in experiment [13] is 25 µM (active).
`C=CCCCCCCCCC(=O)O`: the AC50 in [1] is 0.00821 µM (active). Also, the outcome in [2], in experiment [3], in [4], in [5], in experiment [6] and in experiment [7] was inactive. Besides, the outcome was “inactive” in experiment [8]; “inactive” in experiment [9]; “inactive” in experiment [10]; “inactive” with TIMP1, TIMP1 (gene 7076); “inactive” in experiment [11]; “inactive” in experiment [12]. For the same molecule, the result in experiment [13], in experiment [14], in [16] and in [17] was inactive.
In the case of `CCNc1ccccc1`, the molecule was called inactive in experiment [1], in [2], in [4], in experiment [5], in experiment [6] and in [7]. Besides, the outcome in experiment [8] was “inactive”; in experiment [9], “inactive”; in [10] it was “inactive”; with TIMP1, TIMP1 (gene 7076), “inactive”; in experiment [11], “inactive”; in experiment [18], “inactive”. The molecule was classed as inactive in [12], in experiment [13], in [14] and in [16].
